The values that follow come from PubChem BioAssay (NCI).

Where “and” joins values, the source holds several entries; their conditions need not be identical. Equal values may be shown once. This is part of a sample that, as a whole, favours compounds with a hit. Of some 83,000 tested, about 20% had one in any assay.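 Results are percent growth after 48 hours of single-concentration exposure. 100 means growth as in untreated cells, lower positive values show inhibition; negative values down to -100 show cell death.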 Calls of active or inactive are those of the source. How the source made its calls: active means growth percent below 10; inactive means the rest.

One experiment relates to RXF 393 renal. Put plainly: NCI-60 one-dose screen, 48 h (100 = growth as untreated, 0 = no growth, -100 = all killed). The conditions noted are these: 10 µM unless noted.
Consider `CN(Cc1ccccc1)c1nc(Cl)c(C2CC(c3ccc4c(c3)OCO4)=NN2c2cc(Cl)cc(Cl)c2)s1` (centres undefined), for which the growth was 109% (inactive).
On to `COc1ccc(C2Nc3nc(SC)nc(N)c3N=C3c4ccccc4CCC32)cc1` (centres undefined), for which the growth is 122% (inactive).
Same read-out and setting: for `CCN(CC)CCOc1ccc(/C(=C(\Cl)c2ccccc2)c2ccccc2)cc1` the value was -58.3% (active) and -26.6% (active); for `O=C1/C(=C/c2ccccc2)CN(C(=O)C(Cl)Cl)C/C1=C\c1ccccc1`, -35.2% (active); for `Cc1ccc(S(=O)(=O)OC[C@@]2(C)CC[C@]3(C)CC[C@]4(C)C(=CC[C@@H]5[C@@]6(C)CCCNC(C)(C)[C@@H]6CC[C@]54C)[C@@H]3C2)cc1`, -85.9% (active).
Still for that read-out and setting: for `O=C1/C(=C/c2cn(-c3ccccc3)nc2-c2ccccc2)SC(=S)N1c1ccc(Cl)cc1` the value was 88.4% (inactive); for `O=c1ccc2nc(-c3ccccn3)nn(-c3ccccc3)c-2c1`, 65% (inactive).
In the case of `C[C@@H]1CC[C@@H]2[C@@H]1[C@H](OC(=O)/C=C/c1ccccc1)[C@]1(c3ccccc3)C[C@@H](NC(=O)CO)[C@@]2(C)O1`, the growth is 83.2% (inactive).

A further experiment concerns SF-268 CNS. The description is as above. The conditions noted are these: 10 µM unless noted.
`COc1ccc2c(c1)c(-c1nc(-c3c[nH]c4c(Cl)nccc34)cs1)cn2C`: the growth is 111% (inactive).
The same measure, in the same setting: as for `C[C@]12CCc3c(ccc4cc(O)ccc34)[C@@H]1C[C@H](O)[C@@H]2O`, the figure is 103% (inactive); as for `ON=C1CCCCCCCC1`, 99.8% (inactive) and 96.9% (inactive); as for `CCCCCCCCCCCCCCCC[N+](C)(C)CCN(Cc1ccc(OC)cc1)c1ncccn1`, -92.9% (active) and 38% (inactive).
With `Cc1nc2sc(C(=O)Nc3cccc4ncccc34)c(N)c2cc1C(C)O` (centres undefined), the growth is 87.7% (inactive).
For the molecule `C=C[C@]1(C)C=C2CC[C@@H]3C(C)(C)C(=O)CC[C@@]3(C)[C@@H]2CC1`, the growth is 97.6% (inactive).
Still for that read-out and setting: as for `CC[C@H](C)[C@H](NC(=O)[C@H](CCCCN)NC(=O)[C@H](CCCCN)NC(=O)[C@@H](NC(=O)[C@@H](NC(=O)[C@@H](N)Cc1cnc[nH]1)[C@@H](C)CC)[C@@H](C)CC)C(=O)N[C@@H](CCCNC(=N)N)C(=O)N[C@H](C(=O)N[C@@H](Cc1c[nH]c2ccccc12)C(=O)N[C@@H](Cc1ccc(O)cc1)C(=O)N[C@@H](CCCNC(=N)N)C(=O)N[C@@H](CCCCN)C(=O)N[C@@H](C)C(=O)N[C@@H](Cc1c[nH]c2ccccc12)C(=O)N[C@@H](Cc1cnc[nH]1)C(=O)N[C@H](C(=O)N[C@@H](CC(C)C)C(=O)NCC(=O)N[C@@H](CCCCN)C(=O)N[C@H](C(N)=O)C(C)C)C(C)C)[C@@H](C)O`, the figure is -12.7% (active); as for `CC(=O)N1N=C(c2ccc(F)cc2)CC1c1sc(N(C)Cc2ccccc2)nc1Cl` (centres undefined), 87.1% (inactive).
For the molecule `Cn1ccnc1CN1CCSC(C(=O)Nc2ccccc2)C1` (centres undefined), the growth was 95.1% (inactive).
Consider `COc1ccc(/C=C2/C(=O)N=C3N2NC(c2ccccc2)=CN3c2ccccc2)cc1`, for which the growth is 98.5% (inactive).
`Cc1oc2c(Cc3ccc(NC(=O)c4ccc(Cl)cc4)cc3)ncnc2c1C(=O)NO`: the growth is 97.6% (inactive).
Take `CCN1CCN(C(=O)[C@]23CC[C@@H](C)[C@H](C)[C@@H]2C2=CC[C@@H]4[C@@]5(C)CCC(=O)C(C)(C)[C@@H]5CC[C@@]4(C)[C@]2(C)CC3)CC1`: the growth was 39.7% (inactive).
Same read-out and setting: for `CC/C=C\C/C=C\C[C@H](O)C/C=C1/C(=O)C=C[C@@H]1C/C=C\CCCC(=O)OC` the value was 8.53% (active); for `COc1ccc(-c2nnc3n(C)c(=O)c4ccccc4n23)cc1O`, 54.1% (inactive).
Consider `Cc1ccc(NC(=O)c2ccc(CN3CCN(C)CC3)cc2)cc1Nc1nccc(-c2cccnc2)n1`, for which the growth was 104% (inactive) and 74.5% (inactive).
In the case of `OCCN1CCN(CC/C=C2\c3ccccc3Sc3ccc(Cl)cc32)CC1`, the growth was 51.7% (inactive) and 46.6% (inactive).
On the same count and under the same terms, as for `COc1cc(-c2nn(-c3cccc(NC(=O)CCN4CCN(C)CC4)c3)cc2-c2ccncc2)ccc1Cl`, the figure is 31.5% (inactive); as for `Cc1cnc(C(=O)NNc2nc3sc4c(c3c(=O)[nH]2)C(C)CCC4)cn1` (centres undefined), 16.7% (inactive).
On the same count and under the same terms, for `Cc1nc(-n2[nH]c(=O)ccc2=O)sc1N=Nc1ccccc1` the value was 104% (inactive); for `CC(=O)c1c(C)nc(SCC(=O)Nc2ccc(Cl)cc2)n1-c1ccc(Cl)cc1`, 92.5% (inactive); for `C[N+]1=C(/C=C\C=C\c2ccccc2)C(C)(C)c2ccccc21`, 38.5% (inactive).
